This is an account of results in PubChem BioAssay (NCI).

Where “and” joins values, the source holds several entries; their conditions need not be identical. Identical values can stand only once. The panel holds about 83,000 compounds, 20% with a hit somewhere; the sample as a whole holds those more often.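 Activity criterion: percent growth below 10, measured after cells in 96-well plates were exposed to a single compound concentration for 48 hours.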 Unmarked numbers belong to inactive results. Calls of active or inactive are those of the source.

The test relates to HL-60(TB) leukemia. Nature of the test: NCI-60 one-dose screen, 48 h (100 = growth as untreated, 0 = no growth, -100 = all killed). The following applies: 10 µM unless noted.
As to `CN1CCN(CC#CCNC(=O)[C@]23CCC(C)(C)C[C@H]2C2=CC[C@@H]4[C@@]5(C)Cc6c([nH]c7ccccc67)C(C)(C)[C@@H]5CC[C@@]4(C)[C@]2(C)CC3)CC1`, the growth is 49.4%.

In the case of `O=C1N[C@H]2[C@H](CS[C@H]2CCCCC(=O)N(CCP(c2ccccc2)c2ccccc2)CCP(c2ccccc2)c2ccccc2)N1`, the growth was 72.8%.

For the compound `CN(O)c1nc(N(C)O)nc(N2CCOCC2)n1`, the growth was 21.5%.

`Br/C(=N\Nc1nn[nH]n1)c1ccccc1`: the growth is 103%.

On to `COc1cc(C(=O)n2nc(N3CCN(C)CC3)c3cc(N)ccc32)cc(OC)c1OC`, for which the growth is 1.68% (active).

Take `CCOC(=O)C(CCC#N)(CCC#N)C(=O)OCC`: the growth was 103%.

Turning to `c1coc(-c2c3ccc(=[N+]4CCCCC4)cc-3oc3cc(N4CCCCC4)ccc23)c1`, the growth was -57.5% (active).

In the case of `COC(=O)[C@H](NC(=O)C1(C)CCC[C@]2(C)[C@H]3C[C@H]4C(C(C)C)=C[C@]3(CC[C@@H]12)[C@@H]1C(=O)CCC(=O)[C@@H]14)C(C)C` (stereo not given in full), the growth is 103%.

For `O=S(=O)(NCCNc1cc(-c2c(-c3cccc(O)c3)nc3sccn23)ccn1)c1ccc(C(F)(F)F)cc1`, the growth was 15.7%.

Consider `O=C1Nc2ccccc2/C1=C\c1nc(-c2ccccc2F)n2ccccc12`, for which the growth was 73.4%.

With `Nc1nc2c3ccncc3cc(-c3cccc(Cl)c3)c2c2cnccc12`, the growth is 6.71% (active).

On to `NC(=S)N/N=C/Cc1ccccc1`, for which the growth was 47.2%.

Take `Cc1ccc(C=C2C(Cl)=C(Cl)C(Cl)=C2Cl)cc1`: the growth is 7.68% (active).

On to `CN(C)CCNc1cc(-c2ccccc2)nc2ccccc12`, for which the growth is -17.7% (active).

For `O=c1[nH]c([C@@H]2CCCN2)nc2c1oc1ccc(Cl)cc12`, the growth was 101%.

Consider `CC(C)n1cnc2c(=S)nc[nH]c21`, for which the growth is 141%.

With `CN(C)c1ccc(/C=N/n2c(-c3cc(F)c(Cl)cc3Cl)nn(CN3CCOCC3)c2=S)cc1`, the growth is 101%.

As for `COc1ccc(-c2nc3sccn3c2/C=C/C(=O)c2ccc3c(c2)OCO3)cc1`, the growth was 79.6%.

For the compound `CCOC(=O)c1cc(C(=O)c2cc(OC)c(OC)c(OC)c2)n2ncc3ccccc3c12`, the growth was 28.7%.

`O=C(Nc1cccc(Cl)c1)c1cc([N+](=O)[O-])ccc1O`: the growth is 44.4%.

In the case of `C=C1NC(=O)C(C(C)CC)NC(=O)C2CSCC(NC(=O)CCC(=O)O)C(=O)NC(Cc3ccccc3)C(=O)NC(C)C(=O)NC(CC(C)CC)C(=O)NC(C(=O)NC(Cc3ccccc3)C(=O)N3CCCC3C(=O)N2)C(C)OC(=O)C(CO)NC(=O)C(C(O)COC)N(C)C(=O)C(C(C)C)NC(=O)C(CC(C)CC)NC1=O` (stereo not given), the growth is -26.8% [6 µM] (active).

Take `O=S(=O)(Nc1cc(Br)c(O)c2ccccc12)c1ccc(F)cc1`: the growth is -26.9% (active).

Consider `CCCCCCC(C)CC1=C(O)c2ccccc2C(=O)C1=O` (stereo not given), for which the growth is 37.5%.

Consider `O=C(Nc1nc2ccc(F)cc2s1)c1cc(-c2ccc(F)cc2)n2nc(-c3ccccc3)cc2n1`, for which the growth was 92.9%.

Take `Brc1ccc2c(c1)CN(C1CCCCC1)CO2`: the growth is 106%.

For `CN(C)C/C=C/C(=O)Nc1cc2c(Nc3ccc(F)c(Cl)c3)ncnc2cc1O[C@H]1CCOC1`, the growth is -44.7% (active).

For `CCCCN(CCCC)CC(O)CN(CC)CC` (stereo not given), the growth was 108%.

`CC1=NN(c2nc(SCC(=O)Nc3nc4ccc(C)cc4s3)nc(-c3ccccc3)c2C#N)C(=O)C1`: the growth is 111%.

Take `CNC(=O)c1ccc(C)c(-n2c(C)cc(OCc3ccc(F)cc3F)c(Br)c2=O)c1`: the growth is 61.1% and 91%.

Regarding `COC(=O)/C=C/C(=O)NC(N)=O`, the growth is 97.4%.

For `Cc1cc(Cl)nc(N(CCCNc2ccnc3cc(Cl)ccc23)Cc2cccs2)n1`, the growth is -41.4% (active).

For `O=C1c2ccccc2C(=O)N1/N=C/c1ccc2c(c1)OCO2`, the growth is 88.1%.

With `CC(=O)c1cc(O)c2ccccc2c1O`, the growth is 63.9%.

For the compound `c1ccc2c(c1)oc1c3c(ccc12)NCCC3`, the growth was 91.8%.

In the case of `O=C1Nc2ccc(Br)cc2/C1=N/c1n[nH]c(=S)s1`, the growth is 99.2%.

For `CCOc1ccccc1NC(=O)CCl`, the growth was 104%.

As for `CCOC(=O)/C=C/c1cc2cc(-c3csc4ccccc34)ccc2[nH]1`, the growth is 32.1%.

Regarding `Cc1ccc(C2=Nc3c(N)ncnc3NC(c3ccc4c(c3)OCO4)C2)cc1` (stereo not given), the growth was 33.2%.

In the case of `COC(=O)[C@]12CC[C@@H](C)[C@H](C)[C@@H]1C1=CC[C@@H]3[C@@]4(C)CC(=O)[C@H](O)[C@@](C)(CO)[C@@H]4C(=O)C[C@@]3(C)[C@]1(C)CC2`, the growth is -33.3% (active).

In the case of `NC(=S)NN=C1CCC(C2CCCCC2)CC1` (stereo not given), the growth was 91.2% and 70.9%.
